Results on four compounds are retold here after ChEMBL document CHEMBL1201862, “PubChem BioAssay data set” (2004).

The species entered for the assay is Homo sapiens. The assay is described as follows: Quantitative High-Throughput Screen for Compounds Blocking the Interaction Between CBF-beta and RUNX1 for the Treatment of Acute Myeloid Leukemia: Summary. [Related pubchem assays (depositor defined):AID1477, AID504370, AID504374, AID504375]. The format is functional.
`O=C(O)CCCC[C@@H]1SC[C@@H]2NC(=O)N[C@@H]21`: the Potency is 1780 nM (active).
`O=C(O)CCCC[C@@H]1SC[C@H]2NC(=O)N[C@@H]12`: the Potency was 12600 nM (active).
For `CC1CC(NC(=O)C2C3CCC(O3)C2C(=O)O)CC(C)(C)C1` (centres undefined), the Potency was 112 nM (active).
The value for `CCCCn1c(NS(=O)(=O)c2ccccc2)c(C(=O)OCC)c2nc3ccccc3nc21` was 112 nM (active).
